In the library only some 2.4% were active in any assay of this set; here they are far more common.
D2 PAM-1: HTS Assay for Positive Allosteric Modulators of the Human D2 Dopamine Receptor: Primary Screen for Potentiators. 340,000 compounds, 0.34% hits. HEK293 T-REx D2, calcium flux, EC20 dopamine potentiation. potentiation, % at 10 µM;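 active = potentiation over 3 SD above the plate norm, cut at about 30% in these data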; note: 0% is about no effect
Target sequence (P14416 whole entry, looked up): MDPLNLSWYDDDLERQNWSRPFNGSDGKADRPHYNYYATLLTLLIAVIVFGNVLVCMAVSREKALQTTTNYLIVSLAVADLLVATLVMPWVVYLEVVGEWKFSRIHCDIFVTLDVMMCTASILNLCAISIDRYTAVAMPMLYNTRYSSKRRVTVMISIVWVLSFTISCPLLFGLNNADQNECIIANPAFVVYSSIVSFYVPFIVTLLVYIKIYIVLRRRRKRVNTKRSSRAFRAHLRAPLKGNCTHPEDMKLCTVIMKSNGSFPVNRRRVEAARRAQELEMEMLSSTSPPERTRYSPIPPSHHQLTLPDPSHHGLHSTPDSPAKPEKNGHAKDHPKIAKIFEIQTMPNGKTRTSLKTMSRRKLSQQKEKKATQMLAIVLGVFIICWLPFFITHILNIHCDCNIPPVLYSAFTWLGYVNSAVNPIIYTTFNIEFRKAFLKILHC
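Cells plated with tetracycline inducer and held overnight at 30 C; calcium dye loaded 30–90 min at room temperature; baseline taken, compound added and read 180 s; EC20 dopamine then added and read 180 s.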
D2 ag-1: Beta-Arrestin HTS for Positive Allosteric Modulators of the Human D2 Dopamine Receptor: Agonists | DiscoveRx PathHunter D2 beta-arrestin, luminescence, 90 min; 100% = 57 uM dopamine signal | activation, % (no concentration beside the values) | 360,000 compounds, 0.084% hits; in the data active = activation above about 40%
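Agonist mode: compounds alone added to overnight-plated D2 PathHunter cells for 90 min at 37 C, with 57 uM final dopamine (EC100) defining full response. Beta-arrestin recruitment detected by chemiluminescent reagent, read after 1 h at ambient temperature.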
D2 ag-2: HTS Assay for Allosteric Agonists of the Human D2 Dopamine Receptor: Primary Screen for Agonists | 340,000 compounds, 0.53% hits | activation, % at 2 µM | HEK293 T-REx D2 cells, calcium flux agonist mode | D(2) dopamine receptor (Homo sapiens), P14416;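 active = activation over 3 SD above normal in the single-dose calcium agonist read, cut at about 30% in these data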; note: 0% is about no effect
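Tetracycline-induced HEK293 Trex cells with D2 receptor force-coupled to calcium signaling, plated overnight at 30 C and loaded with no-wash calcium dye. Calcium flux read kinetically for 180 s after compound addition; responses flag agonists.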
D2 PAM-2: Beta-Arrestin HTS for Positive Allosteric Modulators of the Human D2 Dopamine Receptor: Potentiators; D(2) dopamine receptor (Homo sapiens), P14416; DiscoveRx D2 beta-arrestin cells, luminescence, 90 min; 100% = 57 uM dopamine signal; potentiation, % (no concentration beside the values); 360,000 compounds, 0.23% hits; in the data active = potentiation above about 50%
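PathHunter D2 cells, attached overnight at 37 deg C, received compound in DMSO plus dopamine at EC20 (50 nM final) for 90 min at 37 deg C. Beta-arrestin recruitment was read as luminescence after 1 h with detection reagent at ambient temperature.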
D2 antag: HTS Assay for Allosteric Antagonists of the Human D2 Dopamine Receptor: Primary Screen for Antagonists | D(2) dopamine receptor (Homo sapiens), P14416 | inhibition, % at 10 µM | AID 485344, 2010 | HEK293 TREx D2 cells, calcium flux, dopamine EC80 | 340,000 compounds, 2% hits; in the data active = inhibition above about 30%; inactive = below that, where a call was filed; note: 0% is about no effect
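Inhibition of EC80 dopamine-driven calcium flux, recorded kinetically, defines activity here; cells are a tetracycline-induced HEK293 T-REx line expressing force-coupled D2.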
Active calls of the source: *.

Screening Cn1c(=O)oc2cc(S(=O)(=O)N3CCC(C(=O)N4CC=C(c5ccccc5)CC4)CC3)ccc21 returned D2 PAM-1 22, D2 ag-1 -4, D2 ag-2 0, D2 PAM-2 5 and D2 antag 41*.
COc1ccc(OC)c(CNC(=O)CCc2c(C)nc3c(c2C)c(=O)n(C)c(=O)n3C)c1 was read as D2 PAM-1 -4 and D2 ag-2 0.
Screening Cc1nc2cc(NC(=O)c3cccc(S(C)(=O)=O)c3)ccc2o1 returned D2 PAM-1 -17, D2 ag-1 -1, D2 ag-2 0, D2 PAM-2 -6 and D2 antag 33*.
Screening COc1ccc(NC(=O)CSc2nc3cc(OC)c(OC)cc3c3nc(-c4ccccc4)nn23)cc1Cl returned D2 PAM-1 -12 and D2 ag-2 0.
Screening COc1cc(S(=O)(=O)N2CCCCC2)ccc1NC(=O)c1ccccc1Cl returned D2 PAM-1 48*, D2 ag-1 1, D2 ag-2 0, D2 PAM-2 -3 and D2 antag 1.
COc1cccc(C(=O)NC(=S)Nc2ccc(N3CCCC3)cc2)c1 was read as D2 PAM-1 -5, D2 ag-1 0, D2 ag-2 0, D2 PAM-2 -8 and D2 antag 57*.
Screening COc1cccc(-n2c(SCC(=O)NCc3ccco3)nnc2-c2c[nH]c3ccccc23)c1 returned D2 PAM-1 -11, D2 ag-1 2, D2 ag-2 -2, D2 PAM-2 4 and D2 antag 48*.
`CC(C)(C)N(Cc1ccccc1)C(=O)CSc1nnc(CNc2ccc(F)cc2)o1` gave D2 PAM-1 11, D2 ag-1 -3, D2 ag-2 0, D2 PAM-2 -4 and D2 antag 32*.
For O=C(CSc1nnc(-c2ccccn2)n1Cc1ccccc1)Nc1ccc2c(c1)OCO2 the results were D2 PAM-1 32*, D2 ag-1 -1, D2 ag-2 0, D2 PAM-2 -22 and D2 antag 15.
For Cc1nn(C)c(C)c1NC(=S)Nc1ccc(S(=O)(=O)Nc2ncccn2)cc1 the results were D2 PAM-1 1, D2 ag-1 0, D2 ag-2 1, D2 PAM-2 -3 and D2 antag 31*.
Screening Fc1ccccc1N1CCN(C2CCCN(Cc3cccc(C(F)(F)F)c3)C2)CC1 (stereo not drawn) returned D2 PAM-1 -14, D2 ag-1 14, D2 ag-2 29, D2 PAM-2 -6 and D2 antag 55*.
Screening COc1ccc(/C=N/NC(=O)C(=O)NCc2cccnc2)cc1OC returned D2 PAM-1 3, D2 ag-1 -1, D2 ag-2 0, D2 PAM-2 5 and D2 antag 33*.
Screening Cc1ccc(CC(=O)Nc2ccc(F)c([N+](=O)[O-])c2)cc1C returned D2 PAM-1 -8, D2 ag-1 -3, D2 ag-2 2, D2 PAM-2 -9 and D2 antag 42*.
For Cc1nn(C(=O)c2ccc(Br)cc2)c(C)c1S(=O)(=O)N1CCOCC1 the results were D2 PAM-1 -6 and D2 ag-2 -1.
For Nc1nc(SCC(=O)c2ccc(Cl)cc2)c2ncn(C3OC(CO)C(O)C3O)c2n1 (stereo not drawn) the results were D2 ag-1 0 and D2 PAM-2 -13.
`O=C(NCc1ccccc1)c1nc(-c2ccc(Cl)cc2)n2c1CCCCC2` gave D2 PAM-1 -13 and D2 ag-2 0.
For Cc1oc(-c2cccc(C(F)(F)F)c2)nc1CN1CCC[C@H]1CO the results were D2 PAM-1 -28, D2 ag-1 0, D2 ag-2 -1, D2 PAM-2 -13 and D2 antag 70*.

Source: PubChem
